Assay results: PubChem BioAssay (NCATS)
Where “and” joins values, the source holds several entries; their conditions need not be identical. Equal entries are not always repeated. Records with an inconclusive call do not appear. Where a call stands in place of a potency, no number is given. Values without a mark were called inactive. Calls of active or inactive are those of the source. Calls follow the shape of the dose curve; as a rule, active = well fitted curve in the direction sought with a large enough effect; inconclusive = small, poorly fitted or top-dose-only effect, or another doubt; inactive = no such curve, though single readings can be large; an effect the other way counts as inactive or inconclusive.

Tests used:
[1] = molecular target: Cellular tumor antigen p53 (Homo sapiens) (UniProt P04637); experiment: Primary qHTS for small molecule compounds that upregulate eGFP-tagged delta133p53alpha (in N-terminal) cells. (AID 2060322); conditions: NCI-H358 eGFP-delta133p53alpha fluorescence, 24 h; activation: stronger effect = higher value; also: nearly all actives have a fitted effect of over 75% in size; also: potency is read from the fitted curve at half-maximal effect; as to activation: series mostly up to about 56 µM
Cellular tumor antigen p53 (Homo sapiens), sequence (P04637 whole entry, looked up): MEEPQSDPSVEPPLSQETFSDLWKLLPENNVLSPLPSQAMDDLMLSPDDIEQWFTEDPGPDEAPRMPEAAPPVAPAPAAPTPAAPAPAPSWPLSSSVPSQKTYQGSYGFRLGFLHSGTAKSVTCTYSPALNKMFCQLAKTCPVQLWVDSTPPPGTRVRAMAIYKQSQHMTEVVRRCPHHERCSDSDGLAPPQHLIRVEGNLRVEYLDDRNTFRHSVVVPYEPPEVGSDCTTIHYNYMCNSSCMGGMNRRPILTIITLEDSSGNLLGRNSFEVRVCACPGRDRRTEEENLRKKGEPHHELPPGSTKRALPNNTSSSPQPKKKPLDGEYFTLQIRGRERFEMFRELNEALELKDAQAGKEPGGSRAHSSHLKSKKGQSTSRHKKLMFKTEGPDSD
In short: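 NCI-H358 cells pre-induced 24 h with 10 ng/ml doxycycline to express N-terminal eGFP-delta133p53alpha, then dosed 24 h at 37C without doxycycline; fixed, Hoechst-stained, GFP intensity by laser scanning cytometry, normalized to DMSO (0%) and 57.5 uM 5-azacytidine (100%).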

[2] = molecular target: Aldehyde dehydrogenase, mitochondrial (Homo sapiens) (UniProt P05091); experiment: qHTS for Inhibitors of the Aldehyde Dehydrogenase Family (ALDH2) Primary screen (AID 2061308); also: nearly all actives have a fitted effect of over 55% in size
[3] = molecular target: Retinaldehyde dehydrogenase 3 (Homo sapiens) (UniProt P47895); experiment: qHTS for Inhibitors of the Aldehyde Dehydrogenase Family (ALDH1A3) Primary screen (AID 2061315)

Compound | Potency [1] | Potency [2] | Potency [3] | activation [1]
C=C1C(=O)O[C@@H]2[C@H]3C(C)=CC(=O)C3=C(C)[C@@H](OC(=O)/C(C)=C\C)[C@H](O)[C@@H]12 | 16.6 µM (active) | inactive | inactive | –
CC(C(O)/C=C/C(C)(C)O)C1CCC2(C)C3C(=O)C=C4C(CCC(O)C4(C)C)C3(C)CCC12C (stereo not given) | – | inactive | inactive | -22.3%
CCC(C)/C=C(C)/C=C/C1=CC2=C(Cl)C(=O)C(C)(OC(C)=O)C(=O)C2=CN1CCCC(=O)O (stereo not given) | – | inactive | inactive | 0.763%
Cc1cc(C(N)=O)ccc1-n1c(CCC(=O)O)ccc1-c1ccc(-n2ccnc2)cc1 | – | inactive | inactive | -2.68%
C/C=C/C=C/C=C/C(=O)N(C)C(C(=O)NC(C)C(=O)N1CCCC1C(N)=O)C(C)C (stereo not given) | – | inactive | inactive | 17.6%
CC(/C=C/C1=CC2=CC(=O)C(C)(O)C(O)C2=CO1)=C\C(C)CCO (stereo not given) | – | inactive | inactive | 7.63%
CC1(C)CC2C(O)C3=C(CC(C)(O)C2C1)C(=O)OC3O (stereo not given) | – | inactive | inactive | 1.79%
C/C=C(\C)C(=O)O[C@H]1C=CC(=O)O[C@H]1/C=C/[C@H](O)[C@@H](C)O | 21.3 µM (active) | inactive | inactive | –
CN1CCN(C(c2ccccc2)c2ccccc2)CC1 | – | inactive | inactive | 14.2% and -0.955%
C[C@]12C=CC(=O)C=C1CC[C@@H]1[C@@H]2[C@@H](O)C[C@@]2(C)[C@H]1CC[C@]2(O)C(=O)COC(=O)CCC(=O)O | – | inactive | inactive | 13%
